Screening results from PubChem.
MCF10A rerep = induces DNA re-replication in MCF 10a normal breast cells | MCF 10A DNA re-replication, Hoechst nuclear intensity, 48 h | Potency, µM (titrated, usually from 46.1 µM), without a hit: top-dose activity, positive = re-replication, hits mostly activators | 350,000 tested, 2.9% active | AID 624296; further: potency means the concentration at half of the fitted maximal effect; % of control where 0% means no effect; nearly all actives have a fitted effect of over 50% in size
IL-1B inflam inh = inhibitors of inflammasome signaling (IL-1 beta secretion); activity change, % at 57.5 µM; 360,000 tested, 4.7% active; AID 743279; THP-1 LPS/ATP IL-1B secretion, AlphaLISA, 16 h; active compounds read low; in the data active means activity change below about -50%; inconclusive means mostly about -30% to -49%; further: on the % scale 0 is the no-effect control and ±100 the full control effect
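Secreted IL-1B measured by AlphaLISA bead assay after 16 h compound exposure of THP-1 cells; compounds (final up to 57.5 uM) added 1 h before LPS (250 ng/mL) and ATP (1.25 mM) stimulation; lower signal means less secretion.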
Giardia killer = kills Giardia lamblia; 340,000 tested, 0.15% active; activity change, % at 7.66 µM, hits read low; Giardia lamblia trophozoite viability; in the data active means activity change below about -80%; inconclusive means between about -30% and that limit;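 further: parasites exposed to compound for two days anaerobically before the ATP read; on the % scale 0 is the no-effect control and ±100 the full control effect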
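Media and compound were dispensed first, then trophozoites at 100 cells/well; plates sat 48 hrs at 37 deg C without oxygen before ATP luminescence reagent was added and read after 15-30 min at room temperature.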
Vif-A3G inh = inhibitors of Vif-APOBEC3G interaction. Q9HC16. Potency, µM (top dose mostly 46.1 µM), inactives show at the highest dose activity, negative = active, hits mostly inhibitors. HeLa A3G-eYFP + Vif (tagged APOBEC3G with the HIV-1 protein that degrades it), YFP fluorescence, overnight. 410,000 tested, 0.076% active; further: potency means the concentration at half of the fitted maximal effect; on the % scale 0 is the no-effect control and ±100 the full control effect; nearly all actives have a fitted effect of over 60% in size
Target sequence (Q9HC16 whole entry, looked up): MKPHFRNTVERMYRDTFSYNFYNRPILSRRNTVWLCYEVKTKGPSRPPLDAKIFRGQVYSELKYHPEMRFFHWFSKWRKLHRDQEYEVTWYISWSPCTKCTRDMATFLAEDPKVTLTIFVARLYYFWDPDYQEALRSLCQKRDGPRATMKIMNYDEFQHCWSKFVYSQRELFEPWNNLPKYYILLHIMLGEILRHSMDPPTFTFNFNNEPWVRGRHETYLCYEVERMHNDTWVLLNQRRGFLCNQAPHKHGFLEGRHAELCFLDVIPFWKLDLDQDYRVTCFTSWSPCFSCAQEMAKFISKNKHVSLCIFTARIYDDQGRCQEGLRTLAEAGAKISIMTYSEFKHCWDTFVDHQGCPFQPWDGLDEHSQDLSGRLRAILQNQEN
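HeLa cells stably expressing Vif and C-terminally eYFP-tagged A3G, seeded overnight at 37 deg C, then exposed to compound by pintool overnight at 37 deg C. Rise in yellow fluorescence (Ex 488/Em 500-530, Acumen) marks blocked Vif-driven A3G degradation.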
Vif-A3F inh = Vif-A3F binding inhibition | Potency, µM (highest dose often 46.1 µM), for the others: at the highest dose activity, negative = active | 390,000 tested, 0.2% active | HeLa A3F-eYFP + Vif (tagged APOBEC3F with the HIV-1 protein that degrades it), YFP fluorescence increase; further: potency means the concentration at half of the fitted maximal effect; % of control where 0% means no effect; nearly all actives have a fitted effect of over 65% in size
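HeLa cells stably expressing Vif plus C-terminally eYFP-tagged A3F were seeded, incubated overnight at 37 deg C, dosed with compound, incubated overnight again at 37 deg C. Yellow fluorescence (Ex 488/Em 500-530) reported blocked Vif-mediated A3F-eYFP degradation.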
SW480 rereplic = inducers of DNA re-replication in SW480 colon cancer cells. Potency, µM (top dose mostly 46.1 µM), for inactives: at the highest dose re-replication activation, most hits filed as activators. AID 624297. 340,000 tested, 1.8% active. SW480 DNA re-replication, Hoechst DNA content imaging, 48 h; further: potency means the concentration at half of the fitted maximal effect; % of control where 0% means no effect; nearly all actives have a fitted effect of over 55% in size
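First, 250 cells per well were seeded. Next, compound or vehicle (23 nL) was pinned in, plates sat 48 hr at 37 C. Finally Hoechst was added for 40 min before fluorescence scanning.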
* = called active by the depositor; ? = inconclusive; . = not tested or not shown; [ ] = remark or other dose. This is a sample that favours compounds with a hit; in the whole collection about 6.9% have one here. Unless noted, the call rests on the fitted dose curve; in most records, active means well fitted curve in the direction sought with a large enough effect; inconclusive means small, poorly fitted or top-dose-only effect, or another doubt; inactive means no such curve, though single readings can be large; an effect the other way counts as inactive or inconclusive.

SMILES | MCF10A rerep | IL-1B inflam inh | Giardia killer | Vif-A3G inh | Vif-A3F inh | SW480 rereplic
COC(=O)c1cc(OC)c(OC)cc1NC(=O)C(C)Sc1ccc(C)cc1 (configuration not stated) | 3.66µM* | -2.1 | 5.2 | -1.7% | -2.0% | 15.5%
CCc1ccccc1Nc1cc(C(=O)NC2CCC(C)CC2)c2ccccc2n1 (configuration not stated) | . | . | . | 0.5% | ? | .
CC(=O)Nc1cccc(C(=O)/C=C/c2ccco2)c1 | 14.9% | -70.9* | 9.3 | -6.4% | 7.7% | -7.9%
C(=C\c1ccnc2ccccc12)/c1ccc(N(Cc2ccccc2)Cc2ccccc2)cc1 | . | . | . | -0.3% | . | .
S=C(NCC1CCCO1)N1CCN(Cc2ccccc2)CC1 (configuration not stated) | 2.7% | -6.5 | -12.7 | -0.4% | 10.7% | -10.7%
C(=C\c1ccccc1)/C=N/Nc1nc2ccccc2[nH]1 | 4.61µM* | 54.2 | -1.8 | ? | -16.4% | ?
O=C(Cc1c(F)c(F)c(F)c(F)c1F)Nc1nc(-c2ccccc2)cs1 | 18.4µM* | -79.3* | -9.8 | -3.4% | ? | -9.6%
COc1ccc(S(=O)(=O)Cc2ccc(C(=O)N3CCN(c4cccc(C)c4C)CC3)o2)cc1 | ? | 8.0 | 5.0 | -13.5% | -0.7% | 20.6µM*
CCOC(=O)c1nc2nc(-c3cccs3)cc(C(F)(F)F)n2n1 | -45.4% | -15.7 | -5.3 | 1.1% | -3.3% | 0.8%
CCOc1ccc2[nH]c(C(=O)N/N=C/c3ccc(OC)cc3)cc2c1 | ? | 63.2 | -21.4 | ? | -22.5% | 1.16µM*
Cc1cc2cc(C#N)c(NCCNC(=S)NCCCN3CCOCC3)nc2cc1C | 20.6µM* | 13.1 | 14.1 | 9.3% | -10.6% | 16.4µM*
CCOC(=O)CNC(c1ccccc1)c1cc(Br)ccc1NC(=O)c1ccc(Cl)cc1 (configuration not stated) | . | . | . | -2.1% | 3.2% | .
CC(=O)c1ccc2c(c1)N(CCCN1CCN(CCO)CC1)c1ccccc1S2 | 20.0% | . | . | . | . | ?
FC(F)(F)c1ccc2c(c1)N1CCCC1CN2 (configuration not stated) | -2.4% | ? | -87.1* | -10.3% | ? | 2.3%
COc1cccc(-n2nnc3c(=O)n(Cc4c(F)cccc4Cl)cnc32)c1 | ? | -7.6 | -1.8 | 0.4% | -5.9% | -0.5%
Oc1c(C(c2ccco2)N2CCN(C(c3ccccc3)c3ccccc3)CC2)sc2ncnn12 (configuration not stated) | 35.7% | -64.4* | -17.6 | 1.7% | 1.9% | -14.7%
CCCN1C(=O)C2(c3ccccc31)c1c(oc3ccccc3c1=O)C(=O)N2CCO (configuration not stated) | . | . | . | 3.1% | 3.9% | .
COc1cc(OC)c(N(C)C(=O)Nc2cn(CC(C)C)c(=O)c3ccccc23)cc1Cl | . | . | . | 0.5% | 2.5% | .
O=C(CCl)Nc1ccccc1C(=O)c1ccccc1 | 7.31µM* | -74.6* | 50.6 | ? | 7.5% | 14.6µM*
CCNc1nc(C23CC4CC(CC(C4)C2)C3)cs1 | 23.1µM* | -2.1 | -15.4 | 3.2% | -3.0% | ?
CCCCCc1c(-c2ccccc2OC)ncn1CCc1ccccc1OC | . | -94.7* | . | . | . | .
CCOc1ccc2nc(NC(=O)CSC3=NCCS3)sc2c1 | ? | -92.1* | -10.7 | -14.6% | -2.4% | ?
O=C(N/N=C/C(Br)=C\c1ccccc1)c1n[nH]c2c1CCC2 | ? | 0.8 | -12.0 | -32.0% | -1.8% | 0.517µM*
Cc1ccccc1OCC(=O)NNC(=S)NC(=O)c1ccco1 | 14.1µM* | 75.6 | 0.5 | 5.2% | -7.9% | ?
Cc1ccc(NC(=O)CN2C(=O)S/C(=C/c3ccc(-c4cc(C(=O)O)ccc4C)o3)C2=O)cc1C | 5.8µM* | 16.8 | -0.3 | 2.6% | -6.2% | ?
SMILES | MCF10A rerep | IL-1B inflam inh | Giardia killer | Vif-A3G inh | Vif-A3F inh | SW480 rereplic
COc1ccccc1C(=O)c1c(C)c(CCC#N)n2ccccc12 | -1.3% | 16.4 | 5.1 | -0.3% | ? | -6.9%
O=C1CC(c2ccco2)Cc2[nH]c(=O)c(C(=O)Nc3ccccc3)cc21 (configuration not stated) | . | . | . | 2.5% | . | .
C1=C(CCNc2ncnc3c2[nH]c2ccccc23)CCCC1 | ? | -84.0* | 2.1 | -3.0% | -9.9% | 9.7%
O=C(Nc1nc(-c2cccs2)cs1)c1ccc([N+](=O)[O-])o1 | 2.91µM* | -89.8* | -81.9* | ? | 1.9% | 7.31µM*
COc1cc(NC(=O)CSc2ccc(-c3sc(-c4ccccc4)nc3C)nn2)cc(OC)c1 | . | . | . | -4.0% | 0.3% | .
CN1CCC(N(C)C(=O)c2ccc(Cl)c(S(=O)(=O)N3CCc4ccccc43)c2)CC1 | ? | -50.1* | 12.6 | 0.7% | 0.7% | ?
O=C(CS(=O)(=O)c1cccc2nsnc12)Nc1ccc(F)cc1F | . | . | . | -2.8% | -0.1% | .
COc1cccc(/C(O)=C/c2nc3ccc(C(=O)NCCc4ccc(Cl)cc4)cc3[nH]c2=O)c1 | 8.2µM* | 28.1 | -9.2 | ? | 5.01µM* | 11.6µM*
COc1ccc(Oc2cnn(-c3ccccc3)c(=O)c2Br)cc1 | 11.1% | -62.7* | ? | -6.6% | 5.7% | ?
COc1ccc(-c2[nH]ncc2CN2CCCN(c3ccccc3)CC2)c(F)c1 | 1.3% | -62.0* | -7.1 | -0.7% | 18.4% | -1.6%
CC(=O)c1cccc(S(=O)(=O)N2CCCC(c3nc4c(nnn4Cc4ccccc4Cl)c(=O)[nH]3)C2)c1 (configuration not stated) | ? | -70.4* | -14.6 | -6.0% | 7.2% | -8.3%
COc1ccccc1NC(=O)Nc1ccc2c(c1)CCC2 | 1.9% | -12.3 | -3.7 | -6.3% | -2.6% | -4.1%
O=C(N/N=C/c1cc(Cl)cc([N+](=O)[O-])c1O)NC12CC3CC(CC(C3)C1)C2 | 18.4µM* | 14.1 | -4.6 | 5.1% | 1.3% | 10.4%
COc1ccc(C(=O)COC(=O)CCS(=O)(=O)c2ccc(C)cc2)c(OC)c1 | 0.5% | 13.8 | -4.3 | 0.0% | 2.0% | 0.2%
COC(=O)c1sc2cccc(F)c2c1S(=O)(=O)N1CCN(c2ccccc2OC)CC1 | . | . | . | -18.7% | -0.8% | .
O=C1NC(Cc2ccc(O)cc2)c2nc3cc(Cl)ccc3c(=O)n2-c2cc(Cl)ccc21 (configuration not stated) | ? | -70.5* | 21.1 | -17.0% | 0.7% | 4.1%
CC(=O)N(C1CC(C)C(C#N)(C#N)C1(C#N)C#N)N(C)C (configuration not stated) | ? | -111.6* | 1.4 | -27.5% | 7.6% | 9.4%
CC(=O)c1c(C(C)=O)c(C)n(-c2cccc([N+](=O)[O-])c2)c1C | 4.3% | -4.9 | 5.0 | 0.5% | -9.6% | -1.6%
